Source: PubChem BioAssay (NCI)
Values joined by “and” are separate entries in the source; they are usually repeats but may differ in a detail not shown here. Equal values may be shown once. The panel holds about 83,000 compounds, 20% with a hit somewhere; the sample as a whole holds those more often.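 Treatment: one concentration, 48 hours, 96-well format. Scoring: percent growth, with anything below 10 considered active.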 A number with no mark means an inactive call. Active and inactive are the calls of the source.

test system: MDA-MB-468 breast; assay: NCI-60 one-dose screen, 48 h (100 = growth as untreated, 0 = no growth, -100 = all killed); settings: 10 µM unless noted

Going from `CC1CC(C)/C(=N/NC(N)=O)C(C(O)CC2CCC(=O)NC2=O)C1` (stereo not given) to `CC1(C)CC2(C)CC(=O)C1C(C(=O)O)C2C(=O)O` (stereo not given), the growth rises from 46.9% to 114%.

Compared with `O=S(=O)(NCCCNc1nccc(-c2c(-c3ccc(F)c(O)c3)nc3sccn23)n1)c1ccc(Cl)cc1`, `CCN(CC)CCC(CNc1ccnc2cc(Cl)ccc12)c1ccc(O)cc1` (stereo not given) is lower in growth: 82.8% for the first, 81.1% for the second.

Compared with `CCNc1nc2ccc(Nc3ccnc4cc(Cl)ccc34)cc2[nH]1`, `COc1cc2nc(Nc3ccc(F)cc3)nc(N)c2cc1OC` is higher in growth: 21.8% for the first, 83.4% for the second.

First: O=C(O)c1ccc(NC(=O)c2cccc(Nc3ccnc(C(F)(F)F)c3)c2)cc1
Second: O=C(Nc1ncc(Cc2cccc(C(F)(F)F)c2)s1)c1ccc(-n2cnnn2)cc1
The growth of the first is higher: 108% for the first, 16.7% for the second.

Going from `COc1ccc2c(c1)[n+](=O)c(/C=C/C(=O)c1cc(OC)c(OC)c(OC)c1)c(C)n2[O-]` to `COc1cc(CNC(=O)C2CSC3(C)c4ccccc4C(=O)N23)cc(OC)c1OC` (stereo not given), the growth rises from 24.9% to 89.6%.

Compared with `Cc1cc(-c2cc(C)c(O)c(C)c2)cc(C)c1O`, `Nc1ccc2c(c1)C(=O)c1cc(Cl)c(Cl)cc1-2` is higher in growth: 26.1% for the first, 89.9% for the second.

Going from `COc1cc(CNC(=O)CCCC/C=C/C(C)C)ccc1OCc1cn(-c2cccc([N+](=O)[O-])c2)nn1` to `CC(C)C1C2=C(NCCN1C(=O)c1ccncc1)C(C)(C)N(Cc1ccccc1)C2=O` (stereo not given), the growth rises from 72.3% to 110%.

First: CCNC(=O)Nc1nc2ccc(Oc3ccnc(C(=O)NC)c3)cc2s1
Second: CCOc1ccccc1NC(=O)CCC(=O)OC
The growth of the first is lower: 50.8% for the first, 99.7% for the second.

Going from `O=C(Nc1ccc(Cl)cc1)N1NC(c2ccc(Cl)cc2)C=C1c1ccccc1` (stereo not given) to `O=C(CSc1nnc(-c2ccc3nc(-c4ccccc4)[nH]c3c2)o1)Nc1ccc(C(=O)/C=C/c2ccccc2)cc1`, the growth rises from 98.3% to 112%.

First: CC(C)=CCC[C@](C)(O)[C@H]1CC[C@]2(C)[C@@H]1CC[C@@H]1[C@@]3(C)CCC(NC(=O)c4ccccc4C(=O)O)C(C)(C)[C@@H]3CC[C@]12C (stereo not given in full)
Second: CC(C)(C)[Si](C)(C)OC1[C@@H](O[Si](C)(C)C(C)(C)C)[C@@H](CNC(=O)NC(=O)NC(=O)CI)O[C@H]1n1cnc2c(NC(=O)Nc3ccccc3)ncnc21 (stereo not given in full)
The growth of the first is higher: 89.4% for the first, 75.5% for the second.

Going from `Fc1ccc2nc3c(cc2c1)CSc1nnc(-c2ccc[nH]c2=S)n1N3` to `O=c1cc(-c2ccc3c(c2)OCCO3)oc2cc(Cl)ccc12`, the growth falls from 105% to 66.4%.

Compared with `CCCCCCCCCCCCCCCCC(=O)O`, `CC(=O)c1ccc(Br)c([N+](=O)[O-])c1` is higher in growth: 102% for the first, 112% for the second.

First: COCCOc1cc2ncnc(N3CCN(c4cc(S(C)(=O)=O)c(C)cc4Cl)CC3)c2cc1OCCOC
Second: O=C(NCCc1ccccn1)OCc1nc2nc(Cl)nc(N3CCOCC3)c2[nH]1
The growth of the first is higher: 90.2% for the first, 24.9% for the second.

Going from `Cc1cc2c(c(=O)o1)C(c1ccc(OC(=O)N3CCOCC3)cc1)C(C#N)=C(N)O2` (stereo not given) to `CC1(c2ccccc2)CO1` (stereo not given), the growth falls from 119% to 110%.

`CC(C)[C@H]1CCC2=C3CC[C@]45OC(=O)[C@@]6(CCC(C)(C)C[C@H]64)CC[C@@]5(C)[C@]3(C)CC[C@@]21C` was tested, and the growth was 76.4% [100 µM].

In the case of `Cc1nn(-c2ccc(F)cc2)c2ncnc(Nc3ccc(NC(=O)Nc4ccc(Cl)c(C(F)(F)F)c4)cc3)c12`, the growth is reported as -2.58% (active).
`CN1CCN(Cc2ccc(NC(=O)c3cncc(C#Cc4ccc(N)nc4)c3)cc2C(F)(F)F)CC1` was tested, and the growth was -8.99% (active).
In the case of `Cc1ccc(S(=O)(=O)OCC#CCOS(=O)(=O)c2ccc(C)cc2)cc1`, the growth is reported as -25.3% (active).
With `O=C(CCN1CCCC1)Nc1ccc2c(NCc3ccccc3)c3ccccc3nc2c1` the growth was -37.1% (active).
In the case of `Cc1cc2c3ccccc3ccc2[n+]2ccccc12`, the growth is reported as -60.6% (active).
In the case of `NC1CCC(Nc2nc(NCc3ccc(-c4ccccc4O)nc3)c3ncn(C4CCCC4)c3n2)CC1` (stereo not given), the growth is reported as -73.7% (active).
In the case of `COc1ccc(C(=O)c2sc3nc4c(cc3c2N)CCCC4)cc1OC`, the growth is reported as -5.94% (active).
In the case of `C#CCNC(=O)c1cccc2c1cc(C)n2-c1nc2c(c(NCc3ccccc3)n1)CCCC2`, the growth is reported as -50.9% (active).
For `Cc1cc(Cl)nc(N2CCN(CCNc3ccnc4cc(Cl)ccc34)CC2)n1`, the growth was 4.38% (active).
With `O=c1oc2c(C(F)(F)F)cccc2cc1-c1csc(Nc2ccc(OCCF)cc2)n1` the growth was 5.55% (active).
For `Cc1cc2nc3ccc(=[N+](C)C)cc-3sc2cc1N`, the growth was -13.4% (active) and -40.6% (active).
